Experimental data: the supplement of paper PMC9950053
Where a name gives a salt, the structure may show the parent alone.

system: Danio rerio larvae (5 dpf); assay: excitability (activity period 17 minus period 16, 1-s interval sound) minus DMSO control (percentage points); higher = more acoustic excitability than DMSO larvae; conditions: 10 µM; exposure time: 3 h pre-incubation + 3 h imaging
Experimental: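 Wild-type 5 dpf zebrafish larvae (n=48 per drug, 96-well plates, 28.5 °C) were exposed to Tocris FDA-approved library compounds at 10 µM (0.1% DMSO) for 3 h before and 3 h during imaging. Images were taken every 6 s during visual (moving coloured lines) and acoustic stimuli, and larvae were tracked with the DeepLabCut-based Z-LaP Tracker. Each behavioural measure is the treated-group mean minus the DMSO vehicle control mean (n=844), in percentage points. This mapping covers compounds with 4-character plate codes.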

SMILES | excitability
Nc1nc(F)nc2c1ncn2[C@@H]1O[C@H](CO)[C@@H](O)[C@@H]1O [Fludarabine] | 1.97
Nc1nc(NC2CC2)c2ncn([C@H]3C=C[C@@H](CO)C3)c2n1 [Abacavir hemisulfate] | 0.611
COc1ccc(C[C@@H](C)NC[C@H](O)c2ccc(O)c(NC=O)c2)cc1 [Arformoterol tartrate] | 4.62
Nc1ccn([C@@H]2O[C@H](CO)[C@@H](O)C2(F)F)c(=O)n1 [Gemcitabine hydrochloride] | 1.87
Cc1ccc(-c2cc(C(F)(F)F)nn2-c2ccc(S(N)(=O)=O)cc2)cc1 [Celecoxib] | 4.91
Cc1cccc(CN2CCN(C(c3ccccc3)c3ccc(Cl)cc3)CC2)c1 (stereo not given) [Meclizine dihydrochloride] | 8.17
CN1CC(=O)N2[C@H](c3ccc4c(c3)OCO4)c3[nH]c4ccccc4c3C[C@@H]2C1=O [Tadalafil] | 5.81
COc1cc2nc(N3CCN(C(=O)C4COc5ccccc5O4)CC3)nc(N)c2cc1OC (stereo not given) [Doxazosin mesylate] | 21.8
NS(=O)(=O)Cc1noc2ccccc12 [Zonisamide] | 4.75
OC(CNCC(O)C1CCc2cc(F)ccc2O1)C1CCc2cc(F)ccc2O1 (stereo not given) [Nebivolol hydrochloride] | 12.7
Nc1nc2c(ncn2COCCO)c(=O)[nH]1 [Acyclovir] | 3.35
CCCCC(=O)N(Cc1ccc(-c2ccccc2-c2nnn[nH]2)cc1)[C@H](C(=O)O)C(C)C [Valsartan] | -1.67
COc1ccc(Cl)cc1C(=O)NCCc1ccc(S(=O)(=O)NC(=O)NC2CCCCC2)cc1 [Glibenclamide] | 2.33
COc1c(C)c2c(c(O)c1C/C=C(\C)CCC(=O)OCCN1CCOCC1)C(=O)OC2 [Mycophenolate mofetil] | 4.14
Cc1cccc(C)c1OCC(C)N (stereo not given) [Mexiletine hydrochloride] | 3.31
COc1c(C)c2c(c(O)c1C/C=C(\C)CCC(=O)O)C(=O)OC2 [Mycophenolic acid] | 1.48
CCOC(=O)c1ncn2c1CN(C)C(=O)c1cc(F)ccc1-2 [Flumazenil] | 2.65
CCOC(=O)C1=C(COCCN)NC(C)=C(C(=O)OC)C1c1ccccc1Cl (stereo not given) [Amlodipine besylate] | 1.82
CC(C)(C)NC(=O)[C@@H]1C[C@@H]2CCCC[C@@H]2CN1C[C@@H](O)[C@H](Cc1ccccc1)NC(=O)[C@H](CC(N)=O)NC(=O)c1ccc2ccccc2n1 [Saquinavir mesylate] | 7.09
Cc1cn([C@H]2C=C[C@@H](CO)O2)c(=O)[nH]c1=O [Stavudine] | 1.32

SMILES | excitability
Nc1ncn([C@H]2C[C@H](O)[C@@H](CO)O2)c(=O)n1 [Decitabine] | 8.23
CO[C@H]1/C=C/O[C@@]2(C)Oc3c(C)c(O)c4c(O)c(c5c(nc6cc(C)ccn65)c4c3C2=O)NC(=O)/C(C)=C\C=C\[C@H](C)[C@H](O)[C@@H](C)[C@@H](O)[C@@H](C)[C@H](OC(C)=O)[C@@H]1C [Rifaximin] | 5.77
OCCN(CCO)c1nc(N2CCCCC2)c2nc(N(CCO)CCO)nc(N3CCCCC3)c2n1 [Dipyridamole] | -2.85
CCc1ccc(CCOc2ccc(CC3SC(=O)NC3=O)cc2)nc1 (stereo not given) [Pioglitazone hydrochloride] | 9.48
CC(=O)S[C@@H]1CC2=CC(=O)CC[C@]2(C)[C@H]2CC[C@@]3(C)[C@@H](CC[C@@]34CCC(=O)O4)[C@H]12 [Spironolactone] | 3.91
CCOC(=O)C1=C(C)NC(C)=C(C(=O)OC)C1c1cccc(Cl)c1Cl (stereo not given) [Felodipine] | -10.3
CC(C)Nc1cccnc1N1CCN(C(=O)c2cc3cc(NS(C)(=O)=O)ccc3[nH]2)CC1 [Delavirdine mesylate] | 2.93
C[C@H](Cc1cc2c(c(C(N)=O)c1)N(CCCO)CC2)NCCOc1ccccc1OCC(F)(F)F [Silodosin] | 22.6
CCOc1nc2cccc(C(=O)O)c2n1Cc1ccc(-c2ccccc2-c2noc(=O)[nH]2)cc1 [Azilsartan] | 4.01
C/C(O)=C(\C#N)C(=O)Nc1ccc(C(F)(F)F)cc1 [Teriflunomide] | 9.34
CN1CC[C@@H](NC(=O)Nc2ccc(C#N)cc2)C[C@@H]1c1nc2ccccc2[nH]1 | 6.95
CCOC(=O)N1CCC(=C2c3ccc(Cl)cc3CCc3cccnc32)CC1 [Loratidine] | -3.25
Cc1cc(C2CCCCC2)n(O)c(=O)c1 [Ciclopirox] | 5.61
CCc1c2c(nc3ccc(OC(=O)N4CCC(N5CCCCC5)CC4)cc13)-c1cc3c(c(=O)n1C2)COC(=O)[C@]3(O)CC | 8.99
CC(=O)Oc1ccccc1C(=O)O [Aspirin] | 10.3
CC(C)CN(C[C@@H](O)[C@H](Cc1ccccc1)NC(=O)O[C@H]1CO[C@H]2OCC[C@H]21)S(=O)(=O)c1ccc(N)cc1 [Darunavir] | -0.913
CC(=O)NC[C@H]1CN(c2ccc(N3CCOCC3)c(F)c2)C(=O)O1 [Linezolid] | 6.87
Cc1ccc(NC(=O)c2ccc(CN3CCN(C)CC3)cc2)cc1Nc1nccc(-c2cccnc2)n1 [Imatinib mesylate] | 13.3
Cc1nnc(C(C)C)n1C1C[C@H]2CC[C@@H](C1)N2CC[C@H](NC(=O)C1CCC(F)(F)CC1)c1ccccc1 (stereo in doubt) [Maraviroc] | 6.13
C[C@]12CCC(=O)C=C1CC[C@@H]1[C@@H]2[C@@H](O)C[C@@]2(C)[C@H]1CC[C@]2(O)C(=O)CO [Hydrocortisone] | 3.96
